Rows were chosen to be rich in hits. Some 1.4% of all compounds tested hit in one or more screens of this group.
S1P2 ag: agonists of human S1P2 receptor; O95136; S1P2-expressing cell line, agonist reporter read-out; activation, % at 4.5 µM; hit rate 0.46% among 97,000; in the data active means activation above about 16%;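 further: 0% = vehicle low control and 100% = maximal reference agonist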
S1P2 blocker: S1P2 (human) receptor antagonism; inhibition, % at 5 µM; O95136; cell-based S1P2 antagonist assay, inhibition at 5 uM; hit rate 0.21% among 97,000; in the data active means inhibition above about 45%;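 further: CRE beta-lactamase reporter cells expressing human S1P2 stimulated with S1P; 0% = agonist at EC80 alone and 100% = agonist plus reference antagonist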
CD11b adhes inh: inhibitors of human CD11b/CD18 binding to fibrinogen; P05107+P11215; K562 CD11b/CD18 adhesion to fibrinogen, ATPlite luminescence; Mn2+ added to activate the integrin; inhibition, % at 10 µM; hit rate 0.54% among 93,000; AID 1497;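 active means primary inhibition of 50% or more at 10 µM, then 40% or more on retest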
Target sequence (P05107 whole entry, looked up, other chains not shown): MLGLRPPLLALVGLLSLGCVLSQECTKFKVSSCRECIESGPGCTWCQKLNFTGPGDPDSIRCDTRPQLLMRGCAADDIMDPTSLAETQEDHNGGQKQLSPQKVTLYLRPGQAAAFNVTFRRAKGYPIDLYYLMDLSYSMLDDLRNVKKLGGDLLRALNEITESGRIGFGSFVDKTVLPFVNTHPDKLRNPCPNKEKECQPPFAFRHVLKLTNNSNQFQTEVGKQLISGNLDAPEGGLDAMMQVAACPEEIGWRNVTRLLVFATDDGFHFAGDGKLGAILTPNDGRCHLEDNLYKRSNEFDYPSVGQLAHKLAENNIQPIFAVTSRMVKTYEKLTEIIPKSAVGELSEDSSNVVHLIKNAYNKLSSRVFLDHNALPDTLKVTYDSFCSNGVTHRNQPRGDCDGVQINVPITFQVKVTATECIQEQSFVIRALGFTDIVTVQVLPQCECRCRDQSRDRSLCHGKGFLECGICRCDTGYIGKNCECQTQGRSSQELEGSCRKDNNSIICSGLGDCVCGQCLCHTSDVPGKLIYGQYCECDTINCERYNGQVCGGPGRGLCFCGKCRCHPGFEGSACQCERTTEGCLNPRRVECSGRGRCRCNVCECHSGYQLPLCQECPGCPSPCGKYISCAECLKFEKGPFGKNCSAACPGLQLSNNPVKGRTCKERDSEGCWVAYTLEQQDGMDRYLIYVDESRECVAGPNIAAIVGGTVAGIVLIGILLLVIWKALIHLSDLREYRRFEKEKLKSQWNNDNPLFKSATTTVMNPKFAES
GALR2 agonist: agonists of human galanin receptor 2 (GALR2); activation, % (no concentration beside the values); GALR2-expressing cells, agonist activation read-out; hit rate 0.48% among 140,000; O43603; in the data active means activation above about 5%, passing the limit was not always enough;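 further: 0% = vehicle buffer wells and 100% = reference agonist at full effect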
CD11b adhes enh: enhancers of human CD11b/CD18 binding to fibrinogen; P05107+P11215; K562 CD11b/CD18 adhesion to fibrinogen, ATPlite luminescence; activation, % at 10 µM; hit rate 0.07% among 93,000; AID 1499;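 active means 10 µM primary screen giving 50% or more activity, confirmed by 40% or more on retest at that dose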
GALR2 blocker: GALR2 (human) receptor antagonism | GALR2-expressing cells, antagonist mode | inhibition, % at 4 µM | hit rate 0.39% among 140,000 | AID 828; in the data active means inhibition above about 27%;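 further: cells stimulated with galanin 1-16 at roughly its EC80; 0% = agonist challenge control and 100% = basal control without agonist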
Active calls of the source: *.

Cc1ccccc1OCC(=O)N1N=C(C(F)(F)F)CC1(O)C(C)(C)C (stereo not drawn) was read as S1P2 ag -14.8, S1P2 blocker -8.1, GALR2 agonist -2.4 and GALR2 blocker 10.8.
For O=C(CN1CCc2ccccc2C1)Nc1ccccc1N1CCCCCC1 the results were S1P2 ag -5.2, S1P2 blocker -11.1, CD11b adhes inh 15.7, GALR2 agonist 1.5, CD11b adhes enh 3.8 and GALR2 blocker 0.8.
`O=C(CSc1nnc(-c2ccncc2)n1Cc1ccco1)N1c2ccccc2Sc2ccc(Cl)cc21` gave S1P2 ag -7.4, S1P2 blocker 5.3, GALR2 agonist -0.5 and GALR2 blocker 0.5.
For COc1cc2c(cc1OC)C(CC#N)=NC(C)(C)C2 the results were S1P2 ag 17.8*, S1P2 blocker -45.6, CD11b adhes inh -23.0, GALR2 agonist -1.8, CD11b adhes enh -0.3 and GALR2 blocker -3.0.
For O=c1c2ccc(Cl)cc2nc(-c2cccc(C(F)(F)F)c2)n1O the results were S1P2 ag -5.3, S1P2 blocker 20.1, CD11b adhes inh 69.1*, GALR2 agonist -2.2, CD11b adhes enh -7.7 and GALR2 blocker -8.2.
COc1ccc(C(=O)c2sc(Nc3ccccc3)c(C(=O)Nc3ccc(OC)c(OC)c3)c2N)cc1 was read as S1P2 ag -5.2, S1P2 blocker -4.7, CD11b adhes inh 97.0, GALR2 agonist -3.0, CD11b adhes enh -7.6 and GALR2 blocker 0.3.
Cc1cc2c(=O)n(CC(=O)N3CCN(c4ccc(F)cc4)CC3)cnc2s1 was read as S1P2 ag 31.1*, S1P2 blocker 15.6, CD11b adhes inh -30.5, GALR2 agonist -0.4, CD11b adhes enh 0.7 and GALR2 blocker -11.6.
`Cc1cc(NCCOCCO)n2ncc(-c3ccc(Cl)cc3)c2n1` gave S1P2 ag 17.6*, S1P2 blocker -41.7, CD11b adhes inh 5.8, GALR2 agonist -1.0, CD11b adhes enh 4.1 and GALR2 blocker -6.7.
CCOC(=O)c1c(NS(=O)(=O)c2ccc(Br)cc2)sc2c1CCC2 was read as S1P2 ag -3.8, S1P2 blocker 8.6, GALR2 agonist -1.2 and GALR2 blocker -6.3.
Screening CCCSc1nc2c(cnn2-c2ccccc2)c(=O)[nH]1 returned CD11b adhes inh -40.1, GALR2 agonist -0.7, CD11b adhes enh -1.0 and GALR2 blocker 7.9.
CCO/N=C(\C)c1c(O)cc(C(C)C)n(-c2ccccc2)c1=O was read as GALR2 agonist -0.1 and GALR2 blocker 1.1.
`O=C(Nc1ccc2nsnc2c1)N1CCCCC1` gave S1P2 ag -1.9, S1P2 blocker 16.5, CD11b adhes inh 5.4, GALR2 agonist 0.2, CD11b adhes enh -1.9 and GALR2 blocker -7.3.
For Cc1nnc(NC(=O)c2sc3nc(-c4cccs4)cc(C(F)(F)F)c3c2N)s1 the results were S1P2 ag -10.3, S1P2 blocker -1.4, GALR2 agonist -0.2 and GALR2 blocker 7.7.
CCOC(=O)c1ccccc1-c1csc(NS(=O)(=O)c2ccc(Cl)cc2)n1 was read as S1P2 ag 0.3, S1P2 blocker -3.5, CD11b adhes inh 53.6*, GALR2 agonist 0.1, CD11b adhes enh -4.4 and GALR2 blocker -0.9.
COC(=O)c1cc2c(=O)n3ccccc3nc2n(C(C)C)c1=N was read as S1P2 ag 18.9*, S1P2 blocker -31.8, GALR2 agonist 17.3* and GALR2 blocker -3.6.
For Cc1ccc(OCC(=O)N2N=C(C(F)(F)F)CC2(O)C(C)(C)C)cc1C (stereo not drawn) the results were S1P2 ag -1.7, S1P2 blocker 12.8, CD11b adhes inh 80.3*, GALR2 agonist -1.6, CD11b adhes enh -6.9 and GALR2 blocker -4.6.
`Cc1ccc(C)c(S(=O)(=O)C(C#N)c2nc3ccccc3nc2N2CCOCC2)c1` (stereo not drawn) gave S1P2 ag -4.2, S1P2 blocker -0.2, CD11b adhes inh 95.0*, GALR2 agonist 0.1, CD11b adhes enh -9.9 and GALR2 blocker 9.9.
O=C(C#Cc1cccc([N+](=O)[O-])c1)c1ccccc1 was read as S1P2 ag -9.9, S1P2 blocker 74.9*, CD11b adhes inh 11.0, GALR2 agonist -2.9, CD11b adhes enh -3.3 and GALR2 blocker 25.0.
Nc1nnc(CC(=O)N/N=C/c2ccc(-c3ccccc3Cl)o2)s1 was read as CD11b adhes inh -13.6, GALR2 agonist -0.4, CD11b adhes enh 2.7 and GALR2 blocker 8.2.

Compound activity from PubChem.
